Compound activity (PubChem BioAssay)
Shown are actives, neighbours in structure and some others; about 2.4% of the full set was active somewhere.
FEN1 inh: human FEN1 inhibition; P39748; Recombinant FEN1 flap cleavage, fluorescence, 15 min; Potency, µM (series often up to 114 µM), inactives show top-dose activity change, negative = inhibition, actives largely listed as inhibitors; actives 0.35% (n = 390,000); AID 588795; note: potency is the fitted concentration of half-maximal effect; % is set by controls: 0 for no effect and ±100 for the full control effect; nearly all actives have a fitted effect of over 65% in size
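Reaction started by adding substrate (50 nM final) to 10 nM enzyme after 15 min room-temperature compound preincubation. Reads at 0 and 15 min, with data normalized and fitted to a four-parameter Hill equation.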
Pol eta inh-1: blocks human DNA polymerase eta activity | Q9Y253 | recombinant Pol eta, fluorescent DNA replication assay | Potency, µM (doses to about 114 µM), for inactives: at the top dose activity change, negative = inhibition, most hits filed as inhibitors | actives 1.2% (n = 390,000) | AID 588591; note: potency is the fitted concentration of half-maximal effect; % is set by controls: 0 for no effect and ±100 for the full control effect
Target sequence (Q9Y253 whole entry, looked up): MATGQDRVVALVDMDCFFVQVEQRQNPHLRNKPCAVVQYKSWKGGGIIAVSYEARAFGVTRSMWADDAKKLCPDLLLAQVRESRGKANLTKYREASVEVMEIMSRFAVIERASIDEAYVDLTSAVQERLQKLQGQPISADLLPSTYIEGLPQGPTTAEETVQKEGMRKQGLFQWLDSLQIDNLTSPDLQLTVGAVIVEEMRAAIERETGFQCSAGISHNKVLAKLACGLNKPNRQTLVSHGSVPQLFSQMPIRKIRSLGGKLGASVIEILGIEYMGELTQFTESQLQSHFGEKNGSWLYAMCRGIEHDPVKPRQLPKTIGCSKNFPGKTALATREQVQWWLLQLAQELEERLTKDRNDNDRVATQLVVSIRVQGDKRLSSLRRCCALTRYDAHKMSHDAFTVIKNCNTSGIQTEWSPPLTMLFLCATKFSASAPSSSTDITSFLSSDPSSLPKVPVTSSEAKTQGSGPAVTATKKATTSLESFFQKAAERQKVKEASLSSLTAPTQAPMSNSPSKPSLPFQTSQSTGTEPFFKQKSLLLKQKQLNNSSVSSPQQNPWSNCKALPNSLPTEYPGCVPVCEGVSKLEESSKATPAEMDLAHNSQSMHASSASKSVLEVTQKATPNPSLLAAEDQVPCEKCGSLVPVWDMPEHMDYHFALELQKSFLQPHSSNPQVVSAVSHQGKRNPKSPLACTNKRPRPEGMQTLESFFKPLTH
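Fluorescent replication assay: 50 nM final substrate added after a 15 min room-temperature compound preincubation with 10 nM enzyme. Signal taken at 0 min and again at 10 min.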
Pol iota inh: blocks human DNA polymerase iota activity. actives 1% (n = 390,000). AID 588590. Potency, µM (highest dose often 115 µM), for the others: top-dose activity, negative = inhibition, usual class: inhibitors. Pol iota fluorescent replication assay, 10 min; note: potency is the fitted concentration of half-maximal effect
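Pol iota at 10 nM preincubated 15 min with compounds at room temperature; reaction started with fluorescent substrate, 50 nM final. Fluorescence read kinetically at 0 and 10 min; buffer-only wells as negative control.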
Pol beta inh: blocks human DNA polymerase beta activity | AID 485314 | Potency, µM (doses to about 114 µM), for inactives: top-dose activity change, negative = inhibition, hits mostly inhibitors | Pol beta primer extension/strand displacement, fluorescence kinetic | actives 1.3% (n = 340,000) | P06746; note: potency is the fitted concentration of half-maximal effect; % is set by controls: 0 for no effect and ±100 for the full control effect
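Curves were derived by four-parameter Hill fits of normalized qHTS data. The kinetic fluorescent primer-extension read was taken at 0 and 10 min after 50 nM substrate, following a 15 min room-temperature preincubation of 10 nM enzyme with compounds.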
WRN inhibitor: WRN helicase (human) inhibition. actives 0.46% (n = 360,000). Potency, µM (series often up to 114 µM), for inactives: top-dose activity change, negative = inhibition, usual class: inhibitors. Q14191. WRN helicase unwinding, fluorescent forked duplex, kinetic; note: potency is the fitted concentration of half-maximal effect; % is set by controls: 0 for no effect and ±100 for the full control effect; nearly all actives have a fitted effect of over 55% in size
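Kinetic fluorescence helicase assay: unwinding of a quenched forked DNA duplex (100 nM final) with 2 mM ATP final raises red fluorescence (525/598 nm). Compounds sat 15 min at room temperature with 20 nM WRN beforehand.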
Pol kappa inh-1: inhibitors of human DNA polymerase kappa | Q9UBT6 | purified Pol kappa, fluorescent DNA synthesis assay, 10 min | Potency, µM (series often up to 107 µM), inactives show top-dose activity, negative = inhibition, usual class: inhibitors | actives 0.53% (n = 400,000) | AID 588579; note: potency is the fitted concentration of half-maximal effect; % is set by controls: 0 for no effect and ±100 for the full control effect
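50 nM final substrate added after 15 min RT preincubation of 10 nM Pol kappa with compound; fluorescence read at 0 and 10 min.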
GALK inh confirm: confirmation of human galactokinase (GALK) inhibitors; Potency, µM (doses to about 115 µM), for inactives: top-dose activity, negative = inhibition, actives largely listed as inhibitors; actives 70% (n = 150); shares compounds with Pol eta inh-1; purified GALK, Kinase-Glo ATP depletion luminescence; AID 2015
Redox cycling: generates H2O2 by redox cycling, flagging GALK artifacts | actives 40% (n = 150) | shares compounds with Pol eta inh-1 | Potency, µM (series often up to 115 µM), for inactives: top-dose activity change, negative = H2O2 signal, most hits filed as inhibitors | Phenol red-HRP H2O2 redox cycling, absorbance 600 nm
HEK293 tox: counter-screen for GALK inhibitors: HEK293 cell cytotoxicity; shares compounds with Pol eta inh-1; HEK-293 viability, ATP luminescence (CellTiter-Glo), 24/48 h; Potency, µM (series often up to 46.1 µM), without a hit: top-dose activity change, negative = cytotoxicity, hits mostly inhibitors; actives 10% (n = 170); AID 2547; note: potency is the fitted concentration of half-maximal effect; % is set by controls: 0 for no effect and ±100 for the full control effect
Pol kappa inh-2: Pol kappa (human) inhibition, cherry-pick confirmation; shares compounds with Pol eta inh-1; purified Pol-kappa, fluorescent strand-displacement substrate; Potency, µM, hits mostly inhibitors; actives 76% (n = 920); AID 720501; note: potency is the fitted concentration of half-maximal effect
Pol eta inh-2: Pol eta (human) inhibition, cherry-pick confirmation; shares compounds with Pol eta inh-1; actives 64% (n = 2,600); Potency, µM, most hits filed as inhibitors; Pol eta primer extension, TAMRA/BHQ fluorescence, 10 min; note: potency is the fitted concentration of half-maximal effect
Active calls of the source: *; u = inconclusive; x = no result shown; [ ] = remark or other dose. Calls come from the whole dose curve; as a rule, active = well fitted curve in the direction sought with a large enough effect; inconclusive = small, poorly fitted or top-dose-only effect, or another doubt; inactive = no such curve, though single readings can be large; an effect the other way counts as inactive or inconclusive.

SMILES	FEN1 inh	Pol eta inh-1	Pol iota inh	Pol beta inh	WRN inhibitor	Pol kappa inh-1	Pol eta inh-2	others
Cc1nc2nc(SCC(=O)NCCc3ccc(Cl)cc3)nn2c(C)c1Cc1ccccc1	-18.3%	-22.9%	21.3%	5.7%	x	-3.8%	x
COc1cccc(OC)c1OC(=O)C1CC(=O)N(c2ccc3c(c2)OCCO3)C1 (centres undefined)	0.2%	28.2µM*	25.1µM*	x	-6.9%[11.6 µM]	u	u
COc1ccccc1NC(=S)NC(=O)/C=C/c1ccco1	-7.1%	20µM*	u	44.7µM*	u	u	u
CCCCOc1ccc(C(=O)Nc2ccc3c(c2)CCCN3S(=O)(=O)c2ccc(C)cc2)cc1	-4.2%	-18.8%	18.3%	22.1%	x	-7.5%[60.1 µM]	x
C[C@@H]1OC(OC2C(OC3CC[C@@]4(C)C5CC=C6C7CC(C)(C)CC[C@@]7(C(=O)O)CCC6(C)C5(C)CCC4[C@]3(C)CO)OCC(O)C2O)C(O)C(O)C1O (some centres undefined)	x	x	x	x	x	-4.6%[60.1 µM]	x
COc1ccccc1N(CC(=O)Nc1cc(C)cc(C)c1)S(C)(=O)=O	-2.7%	-20.2%	18.6%	8.7%	x	-9.1%	x
COc1ccccc1N1CCN(C(=O)C(CCSC)NS(=O)(=O)c2ccc3c(c2)oc(=O)n3C)CC1 (centres undefined)	11.2%	-12.3%	4.6%	10.3%	x	-9.9%[60.1 µM]	x
COc1ccccc1NC(=O)C1=C(C)Nc2nc(SCc3cc(C)ccc3C)nn2C1c1ccccc1 (centres undefined)	18.7%	9.2%	6.8%	-1.4%	x	-15.0%[60.1 µM]	x
O=C1NC(=S)SC1=Cc1ccccc1Cl	-9.4%	-1.7%	u	x	-33.7%	-12.1%	x
O=C(O)C1CN(c2nc(Cl)ccc2[N+](=O)[O-])C1	3.1%	20µM*	15.5%	35.5µM*	-12.5%	-9.3%	30.1*	Pol kappa inh-2=67*
COc1cc(NS(=O)(=O)c2ccc(NC(=O)COc3ccc(Cl)cc3Cl)cc2)nc(OC)n1	-0.7%	-5.0%	u	u	x	13.8%	x
CC(C)N1CCN(Cc2ccccc2-c2ccco2)CC1CCO (centres undefined)	0.0%	-9.4%	13.1%	9.2%	7.1%	14.3%[60.1 µM]	x
COc1ccc(NC(=O)c2ccc(NC(=O)c3cccs3)cc2)cc1	-5.1%	-0.1%	-2.7%	-5.8%	-31.0%	-9.0%	x
Cc1cnc2ccc(I)cc2c1/C=C/c1ccc(N(C)C)cc1	-30.4%	x	-22.3%	x	x	-39.4%	x
CC(/C=C/c1ccc(Cl)o1)=C\C(=O)O	3.7%	22.4µM*	u	31.6µM*	-29.2%[57.1 µM]	-25.6%	47.8*
O=C(O)CCc1ccc(-c2cccs2)n1CCC(=O)O	-1.5%	10µM*	u	22.4µM*	-3.5%[57.1 µM]	u	u
CCOC(=O)Cn1c(=O)n(CC2CCCO2)c2nc(-c3ccc(CC)cc3)nc(C(N)=O)c21 (centres undefined)	-2.0%	-10.8%	-11.6%	5.6%	x	1.8%[60.1 µM]	x
COc1cc(/C=C/c2cncc(/C=C/c3cc(OC)c(OC)c(OC)c3)c2)cc(OC)c1OC	11.2%	x	-16.0%	x	x	-9.8%	x
COc1cccc(NS(=O)(=O)c2ccc3[nH]cc(C(=O)N(C)C4CCCCC4)c(=O)c3c2)c1	3.6%	56.2µM*	u	-12.5%	x	-6.2%[60.1 µM]	u	Pol kappa inh-2=u
O=C(NC1(O)C(=O)c2ccccc2C1=O)c1ccccc1	1.7%	31.6µM*	6.31µM*	-6.3%	-18.6%	-16.6%	x	GALK inh confirm=23.7µM*;Redox cycling=10.6µM*;HEK293 tox=-0.9%
CC1CCC(C(C)C)[C@H](O)C1 (some centres undefined)	x	x	x	x	x	-0.3%[60.1 µM]	x
COc1cc(/C=C2\Oc3cc(O)ccc3C2=O)ccc1O	u	-13.2%	u	u	u	-29.3%	x
COc1ccc(C2C=C3CNS(=O)(=O)C3CC2OC(=O)c2ccc(Cl)cc2)cc1 (centres undefined)	u	x	0.5%	x	x	-4.6%	x
CCCCC1(C)OC(=O)C(=Cc2ccc(-c3ccc(Cl)c(C(=O)O)c3)o2)C(=O)O1 (centres undefined)	-19.5%	20µM*	u	15.8µM*	u	u	26.9*
CC(C)(C)n1ncc2c(=O)n(Cc3ccc(F)c(C(F)(F)F)c3)cnc21	-9.1%	x	6.7%	x	x	-6.7%	x
SMILES	FEN1 inh	Pol eta inh-1	Pol iota inh	Pol beta inh	WRN inhibitor	Pol kappa inh-1	Pol eta inh-2	others
COc1cccc2c(C)cc3nnc(SCC(=O)Nc4ccc(C)cc4)n3c12	-7.6%	-12.0%	22.4%	15.5%	x	-8.3%	x
O=C1CCCC2=C1C1(CCCC1)N=C(Nc1nc3ccccc3o1)N2	x	x	x	0.6%	x	x	x	HEK293 tox=-0.6%
O=C(O)CN1C(=O)/C(=C\c2cc(Br)ccc2OCc2ccc(F)cc2)SC1=S	u	39.8µM*	39.8µM*	39.8µM*	u	-69.1%	u
CC(=O)Nc1nnc(SCc2ccc(F)cc2)s1	-1.1%	-3.7%	15.4%	22.1%	-2.0%	-4.6%	x
CCOc1ccc(-n2cc(-c3ccccc3)c3c(N4CCN(c5ccccc5OC)CC4)ncnc32)cc1	-2.3%	-15.0%	17.2%	-2.1%	x	-13.0%[60.1 µM]	x
CC1=NN(c2ccccc2)C(=O)/C1=C/c1ccc(-c2ccc(C)c(C(=O)O)c2)o1	17.8µM*	25.1µM*	u	x	u	-15.1%	u
CC/C=C1/N=C2C(=O)N(C)C(=O)N=C2N(C)N1	-11.4%	x	-19.4%	x	x	-9.4%	x
Cc1cc(O)c(CN(C)C)c2c1C(=O)/C(=C/c1ccco1)O2	u	11.2µM*	u	-7.2%	-9.7%[11.6 µM]	-94.0%	53.6*	Pol kappa inh-2=33.6*
Cc1ccc(S(=O)(=O)N2CCN(c3nc(-c4cccs4)nc(C)c3C)CC2)cc1	-9.5%	x	-3.5%	x	x	-15.5%	x
COc1cccc(CNC(=O)CN2c3cccc4cccc(c34)S2(=O)=O)c1	-12.3%	14.1µM*	44.7µM*	x	-9.8%[11.6 µM]	u	u
Cc1[nH][nH]c(=O)c1C(c1ccc(-c2cccc(Cl)c2)o1)c1c(C)[nH][nH]c1=O	-17.1%	79.4µM*	2.82µM*	4.1%	-30.4%	0.0%	x	GALK inh confirm=53µM*;Redox cycling=6.68µM*;HEK293 tox=-4.8%
